Results from publication PMC6212790, “How bacterial xenogeneic silencer rok distinguishes foreign from self DNA in its resident genome”.
The full ranking holds about 33,000 sequences; the median of “e-score” is about -0.037, and the highest 2% start at about 0.34. Shown is part of a subset that was picked to be rich in the highest values.

Biological target: T1, GST-Rok (full length) (Bacillus subtilis subsp. subtilis str. …, UniProt O34857 1-191)
T1 sequence: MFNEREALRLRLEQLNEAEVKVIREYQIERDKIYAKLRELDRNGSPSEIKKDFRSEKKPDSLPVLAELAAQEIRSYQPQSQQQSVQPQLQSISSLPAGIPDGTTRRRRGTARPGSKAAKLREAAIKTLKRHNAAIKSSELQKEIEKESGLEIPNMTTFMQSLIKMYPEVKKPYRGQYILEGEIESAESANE
Experiment: protein binding microarray; Rok is a gene silencer of Bacillus subtilis; high values mean tight binding
Settings: protein: recombinant; tags: GST (pTH5325, pDEST15-Magic modified); dsDNA, one strand shown
How it was run: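 Every oligonucleotide joins a 25-mer constant primer to a 35-mer variable part drawn from a de Bruijn sequence of order 10, so each non-palindromic 8-mer appears at least 32 times and each palindromic 8-mer 16 times. The preference for every 8-mer is reported as a unitless, rank-based enrichment score (E-score). This score spans 0.5 for the most favored 8-mer to −0.5 for the most disfavored.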

Row | Sequence | binding signal
1 | ATGTATAG | 0.244 E-score
2 | ATATAAAA | 0.288 E-score
3 | AAGGGTTA | -0.101 E-score
4 | ACTTACCT | 0.0398 E-score
5 | GCCAAGTA | 0.107 E-score
6 | CAGCCCGG | -0.158 E-score
7 | GATCAGAA | 0.11 E-score
8 | CGGTAGTC | 0.173 E-score
9 | ATATTGTG | 0.172 E-score
10 | ATATCGAT | 0.316 E-score
11 | CATAATCA | 0.164 E-score
12 | CCCAGTAG | 0.151 E-score
13 | TCACTACA | 0.0227 E-score
14 | CATAGCTA | 0.306 E-score
15 | TAAAACGA | 0.111 E-score
16 | CCGTAGAA | 0.32 E-score
17 | ACGACCGC | 0.0315 E-score
18 | GTCCTGTA | -0.0798 E-score
19 | ATTGTTCA | 0.126 E-score
20 | CAATTCTA | 0.278 E-score
21 | AGATAGAT | 0.386 E-score
22 | CGCGCATA | 0.139 E-score
23 | AAGTAACT | 0.225 E-score
24 | TGCGGGAA | -0.19 E-score
25 | GCTAATTA | 0.325 E-score

Row | Sequence | binding signal
26 | GCATACTA | 0.325 E-score
27 | ATAATATG | 0.232 E-score
28 | AACGGTGG | 0.0395 E-score
29 | TAACAGTA | 0.355 E-score
30 | CAGTAGGC | -0.157 E-score
31 | ACATGCCA | 0.0568 E-score
32 | CCAGTATA | 0.235 E-score
33 | GACATACA | 0.0575 E-score
34 | CGAAACTA | 0.446 E-score
35 | AATAATGT | 0.222 E-score
36 | GAATATTC | 0.417 E-score
37 | ACTTATAA | 0.28 E-score
38 | ATAGCTAC | 0.333 E-score
39 | AAAGACAA | 0.02 E-score
40 | AAAAAGCT | -0.0996 E-score
41 | CCTGTTGA | -0.00587 E-score
42 | ATTGTACC | 0.239 E-score
43 | ACGTATAA | 0.244 E-score
44 | CTAATTAG | 0.375 E-score
45 | AGTAATAG | 0.365 E-score
46 | GGATATAA | 0.271 E-score
47 | AGTAGCCA | -0.0245 E-score
48 | GCAAGTAA | -0.0735 E-score
49 | AGTAATAA | 0.197 E-score
50 | AGTAGTAG | 0.349 E-score

Row | Sequence | binding signal
51 | GGTCGTAA | 0.0357 E-score
52 | ATCGATAG | 0.361 E-score
53 | AAAATATT | 0.358 E-score
54 | CATATTAC | 0.289 E-score
55 | TCTATAAA | 0.186 E-score
56 | AAGTGAGC | -0.093 E-score
57 | AACTCAGG | 0.0467 E-score
58 | CTCATAAG | -0.129 E-score
59 | ATATAGGA | 0.195 E-score
60 | AGCCCGTG | -0.00226 E-score
61 | AAAAAGTT | 0.0934 E-score
62 | AAGATATA | 0.313 E-score
63 | CCAAACCA | -0.0489 E-score
64 | ATGATAGC | 0.179 E-score
65 | GATTCTAC | 0.393 E-score
66 | AGTTTGTC | 0.0187 E-score
67 | GTACTACA | 0.314 E-score
68 | CACCAGTA | -0.00869 E-score
69 | GTATATAA | 0.278 E-score
70 | CGCCCAAC | -0.14 E-score
71 | AGTCAATA | 0.322 E-score
72 | ATGCGGCA | 0.0193 E-score
73 | TAGCGGAA | 0.245 E-score
74 | CAGGCATG | -0.176 E-score
75 | GATAATAC | 0.187 E-score

Row | Sequence | binding signal
76 | CGGTAATA | 0.372 E-score
77 | CTTAGGTC | 0.00712 E-score
78 | ATTTTAAA | 0.126 E-score
79 | CGCATTAA | 0.0651 E-score
80 | ACTATCTA | 0.397 E-score
81 | CGTTACTC | -0.0623 E-score
82 | ATAGCTAT | 0.373 E-score
83 | CTGTATAC | 0.216 E-score
84 | ACTACTAT | 0.465 E-score
85 | CCTTTCTA | 0.158 E-score
86 | CAAGCAGC | -0.0674 E-score
87 | AACTATCA | 0.417 E-score
88 | AATATAGA | 0.365 E-score
89 | ATGAGGCG | -0.173 E-score
90 | GTTGTATA | 0.348 E-score
91 | ATGAAATC | 0.029 E-score
92 | AACTATTA | 0.431 E-score
93 | AAAATACC | 0.373 E-score
94 | AGAATCCT | 0.0705 E-score
95 | ACTACTAG | 0.346 E-score
96 | AAGTACAG | 0.272 E-score
97 | ATGTAAAA | 0.295 E-score
98 | AGAAACAT | 0.155 E-score
99 | AGCTGCAC | 0.104 E-score
100 | AACCTTAC | 0.0321 E-score

Row | Sequence | binding signal
101 | CCCATGTA | 0.12 E-score
102 | AATTCTAC | 0.435 E-score
103 | AACCTCAT | -0.155 E-score
104 | CATATCGA | 0.0224 E-score
105 | CGTAGTTC | 0.255 E-score
106 | ATACCTAC | 0.351 E-score
107 | ACAAACTA | 0.383 E-score
108 | CTTAATAC | 0.18 E-score
109 | GGGATATA | 0.221 E-score
110 | TAATACGA | 0.377 E-score
111 | CTAAATAC | 0.351 E-score
112 | AGGATCAC | -0.0581 E-score
113 | CTAATAGA | 0.0426 E-score
114 | CATTAATA | 0.171 E-score
115 | CCTCGGTA | 0.0273 E-score
116 | AATTGACG | 0.213 E-score
117 | AGAGTGGA | -0.109 E-score
118 | GACCATAA | -0.0227 E-score
119 | CAACTTTC | 0.15 E-score
120 | CAAACTCC | -0.0836 E-score
121 | ATACATAG | 0.391 E-score
122 | GCTCTACA | -0.114 E-score
123 | GTTATATA | 0.296 E-score
124 | ACCTTATC | 0.155 E-score
125 | AGTAGCTC | 0.0983 E-score

Row | Sequence | binding signal
126 | ATAACTAA | 0.26 E-score
127 | CTCGAGCA | -0.112 E-score
128 | AACTCTGA | 0.0339 E-score
129 | ACCCTAAA | 0.024 E-score
130 | ACAAATAA | 0.333 E-score
131 | ATTATCTA | 0.412 E-score
132 | GGTTTCTA | 0.334 E-score
133 | ATAATCTA | 0.352 E-score
134 | AGTAAAAG | 0.19 E-score
135 | ATCTAGCA | 0.339 E-score
136 | CATCAGGC | -0.154 E-score
137 | AGTGATTG | -0.118 E-score
138 | GAATCTAA | 0.201 E-score
139 | CATTCTAA | 0.0993 E-score
140 | GAATTTAC | 0.268 E-score
141 | AAATAGTG | 0.231 E-score
142 | AGTGGTCC | -0.177 E-score
143 | TTAGATAA | 0.251 E-score
144 | TAATTAAA | 0.259 E-score
145 | CAACTATA | 0.307 E-score
146 | TAGTATAA | 0.404 E-score
147 | TACCGAAA | 0.225 E-score
148 | CTAAAAAC | 0.082 E-score
149 | ACCAGAGG | -0.0915 E-score
150 | AGACTAGA | 0.173 E-score

Row | Sequence | binding signal
151 | AAAATACA | 0.344 E-score
152 | ATCGTTTG | -0.0128 E-score
153 | ATATATGC | 0.338 E-score
154 | AGAAGATG | 0.193 E-score
155 | TGAACTAA | 0.0469 E-score
156 | ATCTACAG | 0.26 E-score
157 | AATTTGTA | 0.352 E-score
158 | CTAGGTGA | -0.041 E-score
159 | ATTAAATG | 0.0625 E-score
160 | ATGCATGG | 0.0449 E-score
161 | AAACTATC | 0.412 E-score
162 | AGTACGCC | -0.149 E-score
163 | AGAACTAT | 0.381 E-score
164 | GGCTAGAA | -0.0986 E-score
165 | TTAGAAAA | 0.185 E-score
166 | CCAAATAG | -0.0889 E-score
167 | GGGAAATA | 0.127 E-score
168 | AATAATGC | 0.352 E-score
169 | GTTAGTTA | 0.258 E-score
170 | ACGCCAAT | -0.0858 E-score
171 | AAAGAAAG | 0.132 E-score
172 | AGTATTTG | 0.31 E-score
173 | ACTATAGC | 0.164 E-score
174 | ATCTCTAA | 0.0544 E-score
175 | ACTAAAAT | 0.406 E-score
